The supplement of paper PMC6555819

test system: PPARa:RXRa (NR concentration 270 nM, RXRa partner concentration 90 nM); experiment: PBM binding z-score (relative to random genomic background probes); higher = stronger binding; sequences stand for … in GC…GCGATTGACAGCGTAGAATGAAGG
Description: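 Protein-binding microarray (Agilent 4x180K custom design, double-stranded 60-nt probes: 5' GC cap, 34-nt variable region, 24-nt constant primer region; full probe sequence given). Purified or IVT nuclear receptor:RXRα heterodimers (3:1 NR:RXRα, mostly 270:90 nM) or homodimers were incubated for 1 h in PBS with 2% milk and no ligand, then detected with Alexa488 antibodies. Fluorescence from o1-orientation probes (~5 replicates averaged) was converted to z-scores against 500 random hg19 background probes. Variable regions are seed direct-repeat (DR0–DR5) sites, all their single-nucleotide variants and half-site ablations.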

Sequence | PBM binding z-score
CGAACTAGGTCGCCAGGACAGTGAAGAGGTTGGA | 2.09
AATACAGGGTCATCGTACGCCAGAGTACGCACAG | 5.99
TCTAGTTGGTCACGGAGGTCACAAACGACGGGTA | 3.87
ATATGTAGGTTGGGGTCATTCAGAAAGTAGGGAA | 6.11
TAGCCTAAGTCATGCGGGCCAGTATAGTGTCGGC | -0.167
CCTTACGGGTCCCTCCAGGTTATAGCATCGGAGT | -0.0853
CCTAGTTGGTCAAGGTCACATACGCTATAGGTAC | 4
AGAATGAGGTTACCAAAGTTCAGGGAAACGCTTG | 4.6
CGAACGAGGTCAAAGGACAGTGAAAGGCGACGTA | 6.37
TCTCGGAGGACACTAAAGGTCAGAGCTCGACATC | 3.42
AATACAAGGTCATCGTAGGCCAGAGTACGCACAG | 5.75
CACACTAGGTCACAGAGGTCAAAGTCCGTGCGTA | 6.51
TAGCCTAGGTCATTCAGGGGCCACTATAGAAAGC | 3.95
CAGCATAGGTCAGGGCCAGTATAGGAGGAACGTT | 3.86
CGTCCAAGGTCGAAGGTCAGTGAAGAGATGACGG | 4.7
TACCCTAGGTCATGGGCCAGTATACCACGCGAAC | 4.51
CGTCAAAGTCCAAGGTAACGTAACAGAAAGCAGC | 0.351
CGAACTAGGTCAAGGCCAGTGAATCTCCGCACGC | 5.04
TCTTGTAGATCAACAGGAGGTTAATAAAGATCGA | 1.23
TAGCCTAGGTCATTCAGGGGCCAGCATAGAAAGC | 3.89

Sequence | PBM binding z-score
CGTCAAAGTTCAACTGAGGTAACGTAAAGCACGC | 5.29
AATACAGGGTCATCGTAGGTCAGAGTACGCACAG | 6.23
TACCCTAGGTCATTGGGCCAGTATAGTACGCATC | 4.06
CGAACAAGGTCATCCAGGACAGTGAATACATTGA | 5.9
CGTCAAAGTTCAACTAAGGTCACGTAAAGCACGC | 6.28
AGCGAAAGGTCGAGGTGAGTATAGAGAAAGGGAA | 4.51
CGAACTAGGTCAAGGGACAGTGAAAGGCGACGTA | 4.78
CAAACAAGGTCAAAGGTCAAAGTCGAGCCAACCA | 7.41
TTACCAAGGTGAACGGTCGTTGATGCACGCCTTG | 2.04
CGTCCAAGGTCATATGAGGTCAGTGAAGACAGAT | 5.65
CCTACTCGGCCAAAAAGGTCATTGATGCCGATAA | 4.87
CGTCCAAGGACAATGCTAGGTCAGTGAAAGCATT | 0.16
AACGAAAGGTCGAAGGTGAGTATACCCACCCGAA | 4.89
CGTCAAACTTCAACTAAGGTAACGTAAAGCACGC | 0.493
ATCAAAAGGTCGAGGTGAGTATAGAGAAAGGGAA | 4.75
CCTCGGAGGACAGAAGGTCAAAGCTGTCCGCTTT | 3.67
TCGCCTAGGTCATGGGCCAGTATACCACGCGAAC | 4.13
AGAACGAGGTCACGCTGAGTTGATAGCAGAGTAG | 6.34
CAAACCAGGTCAAAGGTCAAAGTCGAGCCAACCA | 7.46
CAAACTAGGTCACAAAAGGTCAAAGTCGAATGAC | 6.35
